The source of these data is PubChem BioAssay (NCI).

Test in all cases: NCI-60 one-dose screen, 48 h (100 = growth as untreated, 0 = no growth, -100 = all killed)
What all share (settings): 10 µM unless noted

Assay [1] concerns NCI-H23 lung.
Assay [2] concerns NCI-H226 lung.
Assay [3] relates to NCI-H322M lung.
Assay [4] has as its system HOP-62 NSCLC.
The subject of assay [5] is NCI-H460 lung.
Assay [6] concerns NCI-H522 lung.
For assay [7], the system named is A549/ATCC NSCLC.
In assay [8] the test system is 786-0 renal.
For assay [9], the system named is COLO 205 colon.
Assay [10] deals with DU-145 prostate.
Assay [11] has as its system K-562 leukemia.
In assay [12] the test system is MALME-3M melanoma.
For assay [13], the system named is MDA-MB-231 breast.
The test system of assay [14] is RXF 393 renal.
The subject of assay [15] is SF-268 CNS.
Assay [16] concerns SF-295 CNS.
Assay [17] deals with SF-539 CNS.
In assay [18] the test system is UACC-257 melanoma.
The test system of assay [19] is M14 melanoma.
In assay [20] the test system is HOP-92 NSCLC.

This is part of a sample that, as a whole, favours compounds with a hit. Of some 83,000 tested, about 20% had one in any assay.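 96-well plates, one dose, 48 hours. Percent growth reported; active if below 10.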 A number with no mark means an inactive call. Calls of active or inactive are those of the source.

As to `COc1cc(C(=O)/C=C/c2c(C)n([O-])c3ccc(Cl)cc3[n+]2=O)cc(OC)c1OC`, the growth in assay [1] was 72%; in assay [2] it was 93.2%; in [3], 102%; in assay [4], 82%; in assay [5], 83%; in [6] it was -77.3% (active). Besides, the growth is 81.5% in [7]; 61.7% in assay [8]; 36.4% in [9]; 36.3% in assay [10]; 1.97% (active) in assay [11]; 95.4% in assay [12]. The growth was 81% in assay [13]; 43.2% in assay [14]; 65.5% in assay [15]; 95% in assay [16]; 73.7% in assay [17]; 81.2% in assay [18]. The growth in assay [19] was 80.9%.

As for `COc1cc(NCCN(CC(C)C)C2CCCC2)c2ncccc2c1`, the growth in assay [1] is 81.1%; in assay [2], 92%; in assay [3] it was 118%; in assay [4] it was 82.9%; in assay [5], 95.7%; in [7], 81.7%. For the same molecule, the growth in [8] is 98.1%; in assay [9] it was 101%; in assay [10], 104%; in assay [11] it was 99%; in assay [12], 126%; in assay [13], 79%. In addition, the growth in [15] was 86%; in assay [16], 94.1%; in [17], 98.3%; in assay [18] it was 91.5%; in assay [19], 102%.

Regarding `O=C(Nc1nc2ccc(S(=O)(=O)Nc3ccc(C4(C(F)(F)F)CC4)cc3)cc2[nH]1)c1cnccn1`, the growth in assay [1] was 43.6%; in [2], 54.1%; in [3], 46.6%; in assay [4], 51.5%; in assay [5], 8.38% (active); in [7], 35.1%. For the same molecule, the growth in assay [8] was 33.9%; in assay [9], 35.1%; in assay [10], 30.4%; in assay [11], 21.4%; in assay [12], 37.3%; in assay [13], 59.2%. In addition, the growth is 28.6% in [14]; 34.3% in assay [15]; 33.4% in assay [16]; 5.95% (active) in [17]; 48.5% in assay [18]; 34.7% in assay [19].

Turning to `CCOC(=O)N1CCN(CCCCl)CC1`, the growth was 103% in assay [1]; 102% in assay [2]; 101% in assay [3]; 109% in [4]; 95% in assay [20]; 95.4% in assay [6]. Besides, the growth in assay [7] was 94.8%; in [8] it was 98.4%; in assay [9], 113%; in assay [10], 115%; in [11], 96.2%; in assay [12], 102%. Also, the growth in [13] is 100%; in assay [14], 118%; in [15] it was 104%; in assay [16], 98.8%; in [17], 97.7%; in assay [18], 96.6%. Besides, in assay [19], the growth is 101%.

Regarding `N#C/C(=C\c1ccc(Br)cc1)n1nnc2cccc(F)c21`, the growth is 23.8% in assay [1]; 41.9% in assay [2]; 32.3% in assay [3]; 40% in assay [4]; -47% (active) in assay [5]; 18.4% in assay [6]. The growth in assay [8] was 11.2%; in assay [9] it was -12.5% (active); in [10], 0.426% (active); in assay [11], 12.7%; in assay [12] it was 37.7%; in [13] it was -1.07% (active). Also, the growth in assay [14] is -23.6% (active); in assay [15], 24.4%; in assay [16], 55.4%; in assay [17], 1.06% (active); in assay [18] it was 37.3%; in assay [19], 10.9%.

`CCCCCOc1ccc(/C=N/Nc2cc(C)nc3ccc(Br)cc23)cc1`: the growth is 75.1% in [1]; 91.5% in assay [2]; 65.1% in assay [3]; 58.1% in assay [4]; -57.9% (active) in assay [5]; 1.99% (active) in [6]. Besides, the growth was 2.38% (active) in assay [7]; -90.9% (active) in [8]; -50.4% (active) in assay [9]; 0.579% (active) in assay [10]; -19.6% (active) in assay [11]; -35.9% (active) in assay [12]. Also, the growth was -51.4% (active) in assay [13]; -82.9% (active) in [14]; 87.2% in assay [15]; -84.8% (active) in assay [16]; -83.7% (active) in assay [17]; 102% in [18]. Further, the growth in assay [19] was 15.5%.

With `CC(C)NC(=O)N1C(=O)CCC1NNC(=O)c1ccc([N+](=O)[O-])cc1` (stereo unspecified), the growth is 89.8% in [1]; 104% in [2]; 96.3% in assay [3]; 106% in assay [4]; 121% in [5]; 93.1% in [6]. The growth in [7] was 104%; in assay [8], 98.5%; in assay [9], 112%; in [10], 103%; in [11], 98.6%; in assay [12], 101%. Also, the growth in assay [13] was 108%; in assay [14] it was 123%; in assay [15] it was 100%; in assay [16], 105%; in assay [17] it was 97.7%; in assay [18] it was 111%. Besides, in assay [19], the growth is 100%.

Turning to `O=S(=O)(NCCNc1nccc(-c2c(-c3ccc(F)c(O)c3)nc3occn23)n1)c1ccccc1`, the growth in [1] was 55.1%; in assay [2] it was 92.1%; in [3], 72.7%; in assay [4], 76.9%; in assay [5] it was 29.7%; in [7], 45.8%. The growth in assay [8] was 88.5%; in assay [9], 40.6%; in assay [10], 57.1%; in assay [11] it was 33.6%; in assay [12], -0.538% (active); in [13], 27.7%. The growth in [15] is 57%; in assay [16], 93.3%; in assay [17], 96%; in [18], 25%; in assay [19], 18.8%.
